Measurements published in PubChem BioAssay (EPA / NIEHS).
Active and inactive are the calls of the source. The calls were made as follows: active = hit-call score of the fitted dose curve at least 0.9, where 1 is the maximum; inactive = score below 0.9.

Key:
[1] = read-out: Matrix Metallopeptidase 9 (MMP9), MMP9 (gene 4318); assay: BSK_KF3CT_MMP9: BioMAP Diversity Plus: KF3CT Assay for Matrix Metallopeptidase 9 (MMP9) Biomarker Activity (AID 2283074); details: primary human keratinocytes with fibroblasts; actives raise or lower the signal;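 as to AC50: MMP9 protein level quantified by ELISA in the co-culture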
Outline: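 MMP-9 quantified by ELISA after 24 h chemical treatment of primary human skin keratinocyte/fibroblast co-cultures; gain or loss fitted against DMSO, with parallel SRB staining (0.1% SRB, 560 nm) for overt cytotoxicity.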

[2] = read-out: urokinase plasminogen activator (uPA), PLAU (gene 5328); assay: BSK_KF3CT_uPA: BioMAP Diversity Plus: KF3CT Assay for urokinase plasminogen activator (uPA) Biomarker Activity (AID 2283075); details: primary human keratinocytes with fibroblasts; actives raise or lower the signal
Outline: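 ELISA read-out of uPA 24 h after dosing human skin keratinocytes co-cultured with foreskin fibroblasts. Signal change fitted both ways relative to DMSO; sulforhodamine B on parallel cultures marks overt cytotoxicity.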

CD40, CD40 (gene 958) [3] = assay: BSK_LPS_CD40: BioMAP Diversity Plus: LPS Assay for CD40 Biomarker Activity (AID 2283076); details: primary human HUVEC with PBMC; actives raise or lower the signal
Outline: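 Using a multiplexed primary human co-culture (umbilical vein endothelium plus PBMC), CD40 was read by ELISA 24 h after dosing, with cytotoxicity tracked by sulforhodamine B staining of parallel cultures and activity fitted bidirectionally versus DMSO.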

[4] = read-out: E-selectin (Homo sapiens) (UniProt P16581); assay: BSK_LPS_Eselectin: BioMAP Diversity Plus: LPS Assay for Eselectin Biomarker Activity (AID 2283077); details: primary human HUVEC with PBMC; actives raise or lower the signal
Outline: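 Dose chemical onto LPS-driven HUVEC/PBMC co-culture; after 24 h, run ELISA for E-selectin; fit up- and down-going responses relative to DMSO control.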

[5] = read-out: Interleukin-8 (IL8), CXCL8 (gene 3576); assay: BSK_LPS_IL8: BioMAP Diversity Plus: LPS Assay for Interleukin-8 (IL8) Biomarker Activity (AID 2283078); details: primary human HUVEC with PBMC; actives raise or lower the signal
Outline: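 In this LPS system, chemical-treated human umbilical vein endothelium/PBMC co-cultures were harvested at 24 h for IL-8 ELISA.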

[6] = BSK_LPS_SRB: Viability Assessment in the BioMAP Diversity Plus: LPS Assay (AID 2283079); details: primary human HUVEC with PBMC;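 also: total protein by sulforhodamine B absorbance as a cytotoxicity measure; measured one day after compound addition; fitted in both directions against DMSO so loss or gain of signal counts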
Outline: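 Cytotoxicity endpoint in human endothelial–PBMC co-culture: 24 h exposure, then SRB (0.1%) staining, 560 nm read.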

[7] = read-out: Interleukin-1 alpha (IL1a), IL1A (gene 3552); assay: BSK_LPS_IL1a: BioMAP Diversity Plus: LPS Assay for Interleukin-1 alpha (IL1a) Biomarker Activity (AID 2283080); details: primary human HUVEC with PBMC; actives raise or lower the signal
Outline: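 Primary human HUVEC and PBMC co-culture stimulated with LPS is dosed and harvested at 24 h. Both increases and decreases in ELISA-measured IL-1a are scored relative to DMSO.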

[8] = read-out: Monocyte Chemoattractant Protein-1 (MCP1), CCL2 (gene 6347); assay: BSK_LPS_MCP1: BioMAP Diversity Plus: LPS Assay for Monocyte Chemoattractant Protein-1 (MCP1) Biomarker Activity (AID 2283081); details: primary human HUVEC with PBMC; actives raise or lower the signal;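 as to AC50: secreted MCP-1 protein quantified by ELISA in culture supernatant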
Outline: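 Values derive from bidirectional fitting against DMSO of ELISA-measured MCP-1 in a human primary endothelial and mononuclear cell co-culture, 24 h after chemical addition under LPS activation.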

[9] = BSK_LPS_PGE2: BioMAP Diversity Plus: LPS Assay for Prostaglandin E2 (PGE2) Biomarker Activity (AID 2283082); details: primary human HUVEC with PBMC; actives raise or lower the signal
Outline: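 Primary human endothelial cells and blood mononuclear cells, co-cultured with LPS, receive test chemical; PGE2 ELISA follows at 24 h, with SRB-stained parallel cultures flagging cytotoxicity.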

[10] = read-out: Macrophage colony-stimulating factor (MCSF), CSF1 (gene 1435); assay: BSK_LPS_MCSF: BioMAP Diversity Plus: LPS Assay for Macrophage colony-stimulating factor (MCSF) Biomarker Activity (AID 2283083); details: primary human HUVEC with PBMC; actives raise or lower the signal
Outline: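 Bidirectional fit versus DMSO of ELISA-measured M-CSF in co-cultured human umbilical vein endothelial cells and PBMC, sampled 24 h after dosing.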

[11] = read-out: Tissue Factor, F3 (gene 2152); assay: BSK_LPS_TissueFactor: BioMAP Diversity Plus: LPS Assay for Tissue Factor Biomarker Activity (AID 2283084); details: primary human HUVEC with PBMC; actives raise or lower the signal
Outline: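 Read-out: CD142 ELISA, 24 h. System: LPS-driven human endothelial/PBMC co-culture. Analysis: up- or down-signal fitted against DMSO.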

[12] = read-out: Tumor necrosis factor (Homo sapiens) (UniProt P01375); assay: BSK_LPS_TNFa: BioMAP Diversity Plus: LPS Assay for Tumour Necrosis Factor alpha (TNFa) Biomarker Activity (AID 2283085); details: primary human HUVEC with PBMC; actives raise or lower the signal;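 as to AC50: TNFa protein level quantified by ELISA in the co-culture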
Outline: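 ELISA-based TNFa endpoint in a human endothelial–PBMC co-culture sampled 24 h post-exposure. Curves were fitted in both directions using DMSO as baseline of activity.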

CD38, CD38 (gene 952) = assay: BSK_SAg_CD38: BioMAP Diversity Plus: SAg Assay for CD38 Biomarker Activity (AID 2283087); details: primary human HUVEC with PBMC; actives raise or lower the signal
Outline: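 Measures CD38 on a human endothelial/PBMC co-culture driven by SEB and TSST-1, 24 h after compound exposure, using ELISA with fluorescence detection; DMSO defines baseline for bidirectional curve fitting.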

CD40, CD40 (gene 958) [13] = assay: BSK_SAg_CD40: BioMAP Diversity Plus: SAg Assay for CD40 Biomarker Activity (AID 2283088); details: primary human HUVEC with PBMC; actives raise or lower the signal
Outline: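 Endpoint derived by fitting increases or decreases versus DMSO controls. CD40 is detected by fluorescence ELISA in a human vascular co-culture of endothelium and PBMC at 24 h.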

CD69, CD69 (gene 969) = assay: BSK_SAg_CD69: BioMAP Diversity Plus: SAg Assay for CD69 Biomarker Activity (AID 2283089); details: primary human HUVEC with PBMC; actives raise or lower the signal;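 as to AC50: cell surface CD69 protein quantified by ELISA with fluorescence detection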
Outline: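 ELISA, fluorescence read-out: CD69 on human umbilical vein endothelial cell + PBMC co-culture, 24 h post-dosing. Gain or loss of signal fitted bidirectionally against DMSO baseline.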

[14] = read-out: Monocyte Chemoattractant Protein-1 (MCP1), CCL2 (gene 6347); assay: BSK_SAg_MCP1: BioMAP Diversity Plus: SAg Assay for Monocyte Chemoattractant Protein-1 (MCP1) Biomarker Activity (AID 2283090); details: primary human HUVEC with PBMC; actives raise or lower the signal
Outline: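 Values derive from bidirectional fitting of ELISA-measured MCP1 against DMSO controls. Readings were taken 24 h after dosing human vascular endothelial cells co-cultured with peripheral blood mononuclear cells under superantigen stimulation.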

[15] = read-out: E-selectin (Homo sapiens) (UniProt P16581); assay: BSK_SAg_Eselectin: BioMAP Diversity Plus: SAg Assay for Eselectin Biomarker Activity (AID 2283091); details: primary human HUVEC with PBMC; actives raise or lower the signal
Outline: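 Endpoint values derive from bidirectional fitting relative to DMSO, using ELISA-measured E-selectin in a human vascular co-culture (umbilical vein endothelium plus PBMC) sampled 24 h after dosing.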

[16] = read-out: Monokine induced gamma interferon (MIG), CXCL9 (gene 4283); assay: BSK_SAg_MIG: BioMAP Diversity Plus: SAg Assay for Monokine induced gamma interferon (MIG) Biomarker Activity (AID 2283092); details: primary human HUVEC with PBMC; actives raise or lower the signal
Outline: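 ELISA readout of MIG/CXCL9; primary human umbilical vein endothelial cells co-cultured with peripheral blood mononuclear cells; 24 h post-dose; gain/loss fit vs DMSO baseline.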

[17] = BSK_SAg_PBMCCytotoxicity: PBMC Cytotoxicity Assessment in the BioMAP Diversity Plus: SAg Assay (AID 2283093); details: primary human HUVEC with PBMC;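 also: PBMC viability measured as Alamar Blue reduction fluorescence at 546/580 nm; fitted both ways against DMSO so a hit may be loss or gain of signal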;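 as to AC50: PBMC superantigen activated with SEB plus TSST-1 one hour after compound addition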
Outline: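 Alamar Blue reduction (6 h, ex/em 546/580 nm) read after 90 h culture of PBMC pre-dosed 1 h then stimulated with SEB plus TSST-1, 20 ng/mL each. Gain or loss of signal fitted relative to DMSO.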

[18] = read-out: Vascular cell adhesion molecule 1 (VCAM1), VCAM1 (gene 7412); assay: BSK_LPS_VCAM1: BioMAP Diversity Plus: LPS Assay for Vascular cell adhesion molecule 1 (VCAM1) Biomarker Activity (AID 2283086); details: primary human HUVEC with PBMC; actives raise or lower the signal
Outline: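 Measured by ELISA: VCAM-1 in LPS-activated HUVEC/PBMC co-cultures 24 h after treatment. Values reflect bidirectional fitting with DMSO as baseline.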

Measured: AC50

Chain of E-selectin (Homo sapiens) (P16581 whole entry, looked up): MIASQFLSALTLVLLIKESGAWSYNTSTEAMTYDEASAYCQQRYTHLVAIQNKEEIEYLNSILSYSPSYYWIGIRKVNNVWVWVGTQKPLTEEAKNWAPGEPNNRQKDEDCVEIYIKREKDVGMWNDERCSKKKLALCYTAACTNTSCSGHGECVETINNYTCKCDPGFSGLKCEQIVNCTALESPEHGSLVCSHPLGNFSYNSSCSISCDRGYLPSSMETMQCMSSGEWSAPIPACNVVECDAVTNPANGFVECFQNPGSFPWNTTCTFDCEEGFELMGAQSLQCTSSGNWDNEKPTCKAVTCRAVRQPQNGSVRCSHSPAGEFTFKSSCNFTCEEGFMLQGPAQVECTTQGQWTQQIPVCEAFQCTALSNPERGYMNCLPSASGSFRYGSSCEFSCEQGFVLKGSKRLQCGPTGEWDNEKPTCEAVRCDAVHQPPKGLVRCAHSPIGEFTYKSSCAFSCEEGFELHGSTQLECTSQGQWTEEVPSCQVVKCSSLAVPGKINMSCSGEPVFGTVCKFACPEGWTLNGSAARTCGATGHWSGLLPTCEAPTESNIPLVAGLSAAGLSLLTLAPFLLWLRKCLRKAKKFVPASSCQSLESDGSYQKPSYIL
Chain of Tumor necrosis factor (Homo sapiens) (P01375 whole entry, looked up): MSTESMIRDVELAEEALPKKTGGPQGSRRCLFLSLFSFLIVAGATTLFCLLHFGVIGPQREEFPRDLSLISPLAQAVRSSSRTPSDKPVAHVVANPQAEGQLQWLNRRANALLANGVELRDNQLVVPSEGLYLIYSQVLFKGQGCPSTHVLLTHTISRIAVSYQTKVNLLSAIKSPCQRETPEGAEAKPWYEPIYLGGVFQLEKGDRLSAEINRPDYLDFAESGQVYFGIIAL

Clc1ccccc1Cl
not listed: [18]
inactive: all other assays above

CNC(=O)Oc1cccc2c1OC(C)(C)C2
not listed: [18]
inactive: all other assays above

C=CCc1ccc2c(c1)OCO2
not listed: [18]
inactive: all other assays above

O=C(Nc1ccccc1)c1ccccc1I
not listed: [15]
inactive: all other assays above

CC(C)(OOC(C)(C)c1ccccc1)c1ccccc1
inactive: [1] | [2] | [9] | [11]
active: CD40, CD40 (gene 958) [3] 34.6 µM | [4] 34 µM | [5] 30.1 µM | [6] 36.8 µM | [7] 29.2 µM | [8] 30.4 µM | [10] 32.5 µM | [12] 31.7 µM | [18] 30.7 µM | CD38, CD38 (gene 952) 33.5 µM | CD40, CD40 (gene 958) [13] 31 µM | CD69, CD69 (gene 969) 31.6 µM | [14] 33 µM | [16] 31.3 µM | [17] 27 µM

COP(=S)(OC)SCN1C(=O)c2ccccc2C1=O
not listed: [18]
inactive: all other assays above

N#CC(Br)(Br)C(N)=O
not listed: [15]
inactive: all other assays above

ClC1=C(Cl)C2(Cl)C3C(Cl)C=CC3C1(Cl)C2(Cl)Cl (configuration not stated)
inactive: [9]
active: [1] 13.8 µM | [2] 31 µM | CD40, CD40 (gene 958) [3] 30.9 µM | [4] 30.6 µM | [5] 31.6 µM | [6] 29.5 µM | [7] 30 µM | [8] 31.4 µM | [10] 29.5 µM | [11] 32.2 µM | [12] 33.5 µM | CD38, CD38 (gene 952) 32.6 µM | CD40, CD40 (gene 958) [13] 25.7 µM | CD69, CD69 (gene 969) 31.8 µM | [14] 31.6 µM | [15] 31.1 µM | [16] 36.8 µM | [17] 13 µM

ClCCOCCCl
not listed: [15]
inactive: all other assays above

O=C(Oc1ccc(Br)cc1)N1CCN2CCC1CC2
not listed: [15]
inactive: all other assays above

CCC[CH2][Sn]([Cl])([CH2]CCC)[CH2]CCC
active: [1] 0.292 µM | [2] 0.148 µM | CD40, CD40 (gene 958) [3] 0.148 µM | [4] 0.148 µM | [5] 0.148 µM | [6] 0.269 µM | [7] 0.344 µM | [8] 0.148 µM | [10] 0.615 µM | [11] 0.148 µM | [12] 0.248 µM | CD38, CD38 (gene 952) 0.248 µM | CD40, CD40 (gene 958) [13] 0.148 µM | CD69, CD69 (gene 969) 0.148 µM | [14] 0.148 µM | [15] 0.148 µM | [16] 0.148 µM | [17] 0.148 µM
inactive: [9]

O=[N+]([O-])C(Br)(CO)CO
inactive: [9]
active: [1] 34.4 µM | [2] 36.8 µM | CD40, CD40 (gene 958) [3] 29 µM | [4] 32.8 µM | [5] 34.2 µM | [6] 29.6 µM | [7] 34 µM | [8] 25.9 µM | [10] 28.9 µM | [11] 28.4 µM | [12] 31.7 µM | [18] 30.1 µM | CD38, CD38 (gene 952) 31.3 µM | CD40, CD40 (gene 958) [13] 28.1 µM | CD69, CD69 (gene 969) 28.5 µM | [14] 31.1 µM | [16] 39.1 µM | [17] 22.5 µM

CCOC(=O)[C@]1(c2ccccc2)Oc2ccccc2[C@@H]1N
active: [1] 31 µM | CD40, CD40 (gene 958) [3] 32.9 µM | [5] 36.1 µM | CD38, CD38 (gene 952) 36.2 µM | [14] 30.1 µM | [17] 24.3 µM
not listed: [15]
inactive: all other assays above
